PubChem BioAssay AID1159580 (chemical genetic matrix, 2015)
In all, about 5,500 compounds went through this assay and about 2,000 (36%) were called active. Another 18% or so got no clear call; they are omitted. Rule as the data show it: active = normalized growth mostly below about 0.91 (no sharp cut-off); inconclusive = no clear call, values can overlap the other calls; inactive = mostly above about 0.92. Some of the results follow.

Test: chemical genetic growth profiling, strain panel (AID 1159580);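 also: tested at 20 µM; growth read once vehicle control cultures reached saturation at 30 °C; 1 = growth at the plate median or of vehicle wells; lower values mean less growth of the strain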
Settings: growth OD
[1] = S. cerevisiae deletion strains, locus YJR075W, strain HOC1, active compounds read low
[2] = S. cerevisiae deletion strains, locus YMR307W, strain GAS1, active compounds read low
[3] = S. cerevisiae deletion strains, locus YNL153C, strain GIM3, active compounds read low

Measured: normalized growth

CN1CCC(c2c[nH]c3ccc(O)cc23)CC1
inactive: S. cerevisiae deletion strains, locus YAL040C, strain CLN3, active compounds read low 0.986 | S. cerevisiae deletion strains, locus YCL061C, strain MRC1 (second series), active compounds read low 1.01 | S. cerevisiae deletion strains, locus YDR150W, strain NUM1, active compounds read low 1.01 | S. cerevisiae deletion strains, locus YDR363W, strain ESC2, active compounds read low 1 | S. cerevisiae deletion strains, locus YER002W, strain NOP16, active compounds read low 0.987 | [1] 1.01 | [2] 0.988 | [3] 0.948 | S. cerevisiae deletion strains, locus YNL175C, strain NOP13, active compounds read low 1.01 | S. cerevisiae deletion strains, locus YNL197C, strain WHI3, active compounds read low 0.999 | S. cerevisiae deletion strains, locus YNL224C, strain SQS1, active compounds read low 1.02 | S. cerevisiae deletion strains, locus YOR083W, strain WHI5 (second series), active compounds read low 1.04 | S. cerevisiae deletion strains, locus YPL055C, strain LGE1, active compounds read low 0.996

CSCCC(NC=O)C(=O)NC(C)C(=O)O (stereo not drawn)
inactive: S. cerevisiae deletion strains, locus YBR021W, strain FUR4, active compounds read low 0.982 | S. cerevisiae deletion strains, locus YBR229C, strain ROT2, active compounds read low 0.989 | S. cerevisiae deletion strains, locus YCL029C, strain bik1, active compounds read low 0.983 | S. cerevisiae deletion strains, locus YDL035C, strain GPR1, active compounds read low 1.01 | S. cerevisiae deletion strains, locus YDL074C, strain BRE1, active compounds read low 1.02 | S. cerevisiae deletion strains, locus YDL101C, strain DUN1, active compounds read low 0.998 | S. cerevisiae deletion strains, locus YDL134C, strain PPH21, active compounds read low 0.989 | S. cerevisiae deletion strains, locus YDL185W, strain tfp1, active compounds read low 0.977 | S. cerevisiae deletion strains, locus YDL192W, strain arf1, active compounds read low 0.972 | S. cerevisiae deletion strains, locus YDR101C, strain arx1, active compounds read low 0.983 | S. cerevisiae deletion strains, locus YDR162C, strain NBP2, active compounds read low 0.997 | S. cerevisiae deletion strains, locus YDR318W, strain mcm21, active compounds read low 0.988 | S. cerevisiae deletion strains, locus YDR388W, active compounds read low 0.985 | S. cerevisiae deletion strains, locus YDR502C, strain sam2, active compounds read low 0.992 | S. cerevisiae deletion strains, locus YEL061C, strain CIN8, active compounds read low 0.995 | S. cerevisiae deletion strains, locus YER110C, active compounds read low 0.976 | S. cerevisiae deletion strains, locus YER155C, strain BEM2, active compounds read low 0.993 | S. cerevisiae deletion strains, locus YER167W, strain BCK2, active compounds read low 0.988 | S. cerevisiae deletion strains, locus YGL078C, strain dbp3, active compounds read low 0.978 | S. cerevisiae deletion strains, locus YGL086W, strain mad1, active compounds read low 0.996 | S. cerevisiae deletion strains, locus YGL248W, strain PDE1, active compounds read low 1.01 | S. cerevisiae deletion strains, locus YGR078C, strain PAC10, active compounds read low 1.03 | S. cerevisiae deletion strains, locus YGR135W, strain pre9, active compounds read low 0.984 | S. cerevisiae deletion strains, locus YGR229C, strain SMI1, active compounds read low 0.995 | S. cerevisiae deletion strains, locus YGR252W, strain gcn5, active compounds read low 0.972 | S. cerevisiae deletion strains, locus YHR030C, strain SLT2, active compounds read low 0.989 | S. cerevisiae deletion strains, locus YHR079C, strain IRE1 (second series), active compounds read low 0.988 | S. cerevisiae deletion strains, locus YHR094C, strain hxt1, active compounds read low 0.978 | S. cerevisiae deletion strains, locus YHR129C, strain ARP1, active compounds read low 0.996 | S. cerevisiae deletion strains, locus YHR200W, strain rpn10, active compounds read low 0.987 | S. cerevisiae deletion strains, locus YIL066C, strain RNR3, active compounds read low 1 | S. cerevisiae deletion strains, locus YIL073C, strain SPO22, active compounds read low 0.943 | S. cerevisiae deletion strains, locus YIL125W, strain kgd1, active compounds read low 0.987 | S. cerevisiae deletion strains, locus YIR030C, strain dcg1, active compounds read low 0.983 | S. cerevisiae deletion strains, locus YJL095W, strain BCK1, active compounds read low 1.04 | S. cerevisiae deletion strains, locus YJL134W, strain LCB3, active compounds read low 0.991 | S. cerevisiae deletion strains, locus YJL168C, strain set2, active compounds read low 0.985 | S. cerevisiae deletion strains, locus YJL187C, strain SWE1 (second series), active compounds read low 1.01 | S. cerevisiae deletion strains, locus YJR043C, strain POL32, active compounds read low 1.02 | [1] 1.01 | S. cerevisiae deletion strains, locus YKL009W, strain mrt4, active compounds read low 0.974 | S. cerevisiae deletion strains, locus YKL068W, active compounds read low 0.986 | S. cerevisiae deletion strains, locus YKL085W, strain MDH1 (second series), active compounds read low 1.01 | S. cerevisiae deletion strains, locus YKL085W, strain MDH1, active compounds read low 1.01 | S. cerevisiae deletion strains, locus YKL190W, strain CNB1, active compounds read low 1 | S. cerevisiae deletion strains, locus YKR001C, strain vps1, active compounds read low 0.988 | S. cerevisiae deletion strains, locus YLR039C, strain RIC1, active compounds read low 1.01 | S. cerevisiae deletion strains, locus YLR058C, strain SHM2, active compounds read low 0.996 | S. cerevisiae deletion strains, locus YLR102C, strain apc9, active compounds read low 0.98 | S. cerevisiae deletion strains, locus YLR262C, strain YPT6, active compounds read low 1.04 | S. cerevisiae deletion strains, locus YLR268W, strain sec22, active compounds read low 0.987 | S. cerevisiae deletion strains, locus YLR330W, strain CHS5, active compounds read low 0.99 | S. cerevisiae deletion strains, locus YLR342W, strain FKS1 (second series), active compounds read low 0.987 | S. cerevisiae deletion strains, locus YLR371W, strain rom2, active compounds read low 0.972 | S. cerevisiae deletion strains, locus YLR418C, strain cdc73, active compounds read low 0.994 | S. cerevisiae deletion strains, locus YML016C, strain PPZ1, active compounds read low 0.993 | S. cerevisiae deletion strains, locus YML032C, strain rad52, active compounds read low 0.987 | S. cerevisiae deletion strains, locus YML124C, strain tub3, active compounds read low 0.981 | S. cerevisiae deletion strains, locus YMR078C, strain ctf18, active compounds read low 0.984 | S. cerevisiae deletion strains, locus YMR223W, strain ubp8, active compounds read low 0.986 | S. cerevisiae deletion strains, locus YMR263W, strain SAP30, active compounds read low 1.01 | [2] 0.872 | S. cerevisiae deletion strains, locus YNL067W, strain RPL9B, active compounds read low 1.03 | [3] 1.04 | S. cerevisiae deletion strains, locus YNL233W, strain BNI4, active compounds read low 1.01 | S. cerevisiae deletion strains, locus YNL250W, strain rad50, active compounds read low 0.983 | S. cerevisiae deletion strains, locus YNL271C, strain bni1, active compounds read low 0.968 | S. cerevisiae deletion strains, locus YNL298W, strain CLA4, active compounds read low 0.99 | S. cerevisiae deletion strains, locus YNL307C, strain MCK1, active compounds read low 0.989 | S. cerevisiae deletion strains, locus YNR052C, strain pop2, active compounds read low 0.983 | S. cerevisiae deletion strains, locus YOL006C, strain TOP1, active compounds read low 1.05 | S. cerevisiae deletion strains, locus YOL012C, strain htz1 1.02 | S. cerevisiae deletion strains, locus YOL147C, strain pex11, active compounds read low 0.983 | S. cerevisiae deletion strains, locus YOR061W, strain CKA2, active compounds read low 0.993 | S. cerevisiae deletion strains, locus YOR069W, strain VPS5, active compounds read low 0.983 | S. cerevisiae deletion strains, locus YOR136W, strain idh2, active compounds read low 0.995 | S. cerevisiae deletion strains, locus YOR144C, strain elg1, active compounds read low 0.984 | S. cerevisiae deletion strains, locus YOR184W, strain ser1, active compounds read low 0.995 | S. cerevisiae deletion strains, locus YOR316C, strain cot1, active compounds read low 0.972 | S. cerevisiae deletion strains, locus YPR119W, strain clb2, active compounds read low 0.991 | S. cerevisiae deletion strains, locus YPR141C, strain kar3, active compounds read low 0.978 | S. cerevisiae deletion strains, locus YPR163C, strain tif3, active compounds read low 0.988 | S. cerevisiae deletion strains, locus YPR167C, strain met16, active compounds read low 0.978 | S. cerevisiae deletion strains, strain wtn01, active compounds read low 0.992 | S. cerevisiae strains, strain wild type, active compounds read low 0.996
